Our source for the activity, negative = inhibition and AC50 values is PubChem BioAssay AID1851 (National Center for Advancing Translational Sciences (NCATS), 2009).

As usually defined, the AC50 is the concentration at which the activity in the assay is half-maximal.

Hit rate of the full screen: of about 16,000 compounds, about 5,100 (32%) were called active. Roughly 25% stayed inconclusive and do not appear here. The list shows a part of the results. Values without a mark were called inactive. The call rests on the fitted dose curve; in most records, active means well fitted curve in the direction sought with a large enough effect; inconclusive means small, poorly fitted or top-dose-only effect, or effect the other way; inactive means no such curve, though single readings can be large or run the other way.
On the % scale 0 is the no-effect control and ±100 the full control effect.

Sequence of Cytochrome P450 3A4 (Homo sapiens) (P08684 whole entry, looked up): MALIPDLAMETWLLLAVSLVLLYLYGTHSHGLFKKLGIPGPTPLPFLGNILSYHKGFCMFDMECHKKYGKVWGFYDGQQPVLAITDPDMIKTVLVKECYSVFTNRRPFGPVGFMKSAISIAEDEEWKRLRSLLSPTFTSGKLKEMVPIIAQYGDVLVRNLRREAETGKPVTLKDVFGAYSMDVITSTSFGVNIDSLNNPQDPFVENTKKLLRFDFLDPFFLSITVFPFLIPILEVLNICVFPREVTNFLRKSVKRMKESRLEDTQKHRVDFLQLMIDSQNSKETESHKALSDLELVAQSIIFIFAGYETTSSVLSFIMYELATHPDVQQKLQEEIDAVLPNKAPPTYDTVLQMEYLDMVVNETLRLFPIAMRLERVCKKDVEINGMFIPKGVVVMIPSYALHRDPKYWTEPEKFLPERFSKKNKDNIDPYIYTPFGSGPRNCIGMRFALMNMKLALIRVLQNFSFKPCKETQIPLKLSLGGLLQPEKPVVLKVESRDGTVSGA

The experiment concerns the target Cytochrome P450 3A4 (Homo sapiens) (UniProt P08684). Nature of the experiment: Cytochrome panel assay with activity outcomes. The following applies: recombinant CYP, pro-luciferin dealkylation, luminescence, p450-cyp3a4; series mostly up to 57.1 µM.
Consider `CCN1CCN(S(=O)(=O)c2ccc(Cl)nc2)CC1`, for which the activity, negative = inhibition result is “inactive”. As for `CC(C)(C)c1o[nH]c(=O)c1C[C@H](N)C(=O)O`, the activity, negative = inhibition entry was “inactive”. For the compound `COC(=O)N1CCC2(CCN(CC(C)C)CC2)CC1`, the activity, negative = inhibition entry is “inactive”. Regarding `CCCCC1(CCCC)C(=O)NC(=Nc2cccc(C)c2)NC1=O`, the AC50 was 12.6 µM (active). Regarding `C[C@H]1CC[C@@]2(NC1)O[C@@H]1C[C@H]3[C@@H]4CC[C@@H]5C[C@@H](O)CC[C@@]5(C)[C@@H]4CC[C@]3(C)[C@@H]1[C@@H]2C`, the activity, negative = inhibition was -6.73% [at 25.6 µM].

Regarding `CCC1C(=O)OCC1Cc1cncn1C` (stereo unspecified), the AC50 is 15.8 µM (active). In the case of `COC(=O)CN1CN(c2ccccc2)C2(CCN(Cc3ccc4ccccc4c3)CC2)C1=O`, the AC50 was 15.8 µM (active).

With `CC(C(=O)c1c[nH]c2ccccc12)N1CCSCC1` (stereo unspecified), the activity, negative = inhibition was -1.61% [at 2.29 µM]. With `CC(=O)N1CC[N+](C)(C)CC1`, the activity, negative = inhibition entry was “inactive”. Take `CN(C)[C@@H]1C(=O)C(C(N)=O)=C(O)[C@]2(O)C(=O)C3=C(O)c4c(O)cccc4[C@@](C)(O)[C@H]3[C@H](O)[C@@H]12`: the activity, negative = inhibition entry was “inactive”.

Take `C[N+]1(C)CCO[C@](O)(c2ccc(-c3ccc([C@]4(O)C[N+](C)(C)CCO4)cc3)cc2)C1`: the activity, negative = inhibition is 0.891% [at 25.6 µM]. `O=[N+]([O-])c1ccc(N2CCNCC2)cc1NCC1CCCO1` (stereo unspecified): the activity, negative = inhibition result was “inactive”.

In the case of `C[N+]12CCC(CC1)[C@@H](OC(=O)C(O)(c1ccccc1)c1ccccc1)C2`, the activity, negative = inhibition is -11.8% [at 25.6 µM].

Consider `CCCOc1ccc2[nH]cc(C3=CCNCC3)c2n1`, for which the AC50 was 2.51 µM (active). Consider `Cc1ccc2cc3cc(C(=O)N4CCC5(CC4)OCCO5)oc3nc2c1`, for which the activity, negative = inhibition entry is “inactive”. For the compound `O=c1cccc2n1CC1CNC[C@H]2C1`, the activity, negative = inhibition entry was “inactive”. For `CN(C(=O)Cc1ccc(Cl)c(Cl)c1)[C@H](CN1CCCC1)c1ccccc1`, the AC50 was 6.31 µM (active).

Turning to `O=P(Nc1ccccc1)(Nc1ccccc1)Oc1cccc(Cl)c1`, the activity, negative = inhibition was -28.2% [at 2.29 µM]. For `CCCCCCC[n+]1ccc(-c2cc[n+](CCCCCCC)cc2)cc1`, the activity, negative = inhibition entry was “inactive”.

Regarding `NNC(N)=O`, the activity, negative = inhibition result is “inactive”.

On to `C[N+]1(C)[C@@H]2CC[C@H]1CC(OC(=O)c1c[nH]c3ccccc13)C2` (stereo partly specified), for which the AC50 is 7.94 µM (active).

Consider `NCC1(CC(=O)O)CCCCC1`, for which the activity, negative = inhibition result is “inactive”. Regarding `CCS(=O)(=O)Nc1cccc(C(=C2CCCCC2)c2cnc[nH]2)c1`, the AC50 was 0.316 µM (active). `COCCn1c(SCc2nc3sc(C(=O)OC)c(C)c3c(=O)[nH]2)nc2ccccc21`: the AC50 is 3.55 µM (active).

On to `O=S(=O)(O)/C(=C\c1ccccc1)c1ccccc1` (tested in a mixture with another compound), for which the activity, negative = inhibition was -11.7% [at 11.4 µM]. With `Nc1ccccc1O.O.O=C(O)[C@H]1[O][Sb][O][C@H]1C(=O)O`, the activity, negative = inhibition was -6.7% [at 11.4 µM]. Regarding `CC(C)[C@]1(O)[C@@H](OC(=O)c2ccc[nH]2)[C@]2(O)[C@@]3(C)C[C@@]4(O)O[C@@]5([C@H](O)[C@@H](C)CC[C@]35O)[C@]2(O)[C@]41C`, the activity, negative = inhibition is -24.6% [at 11.4 µM]. Turning to `N#CC(C#N)=Cc1cc(O)c(O)c(O)c1`, the AC50 was 10 µM (active).

Take `C[C@@]12CC(=O)[C@H]3[C@@H](CCC4=CC(=O)CC[C@]43C)[C@H]1CCC2=O`: the activity, negative = inhibition result is “inactive”. Still for that read-out and setting: the entry for `CC(C)CN1CC2(CCN(C(=O)Oc3ccccc3)CC2)C1` is “inactive”. As to `Cc1ccc(NC(=[OH+])c2cc3ccccc3cc2O)c(C)c1.Cc1ccc(NC(=[OH+])c2cc3ccccc3cc2O)c(C)c1.[Ni]`, the activity, negative = inhibition was -23% [at 11.4 µM]. Consider `CCN(CC)C1=NC(=[N+](CC)CC)c2ccccc21`, for which the activity, negative = inhibition result was “inactive”. `CC(C)c1nccn1Cc1ccc(Cl)cc1Cl`: the activity, negative = inhibition was -9.57% [at 11.4 µM]. Take `COc1c2c(cc3c1OCO3)CCN(C)C2`: the activity, negative = inhibition result was “inactive”. Take `CCCC(=O)Nc1ccc(N2CCN(CC)CC2)c(Cl)c1`: the activity, negative = inhibition result was “inactive”. Regarding `CN(C)CS/C(N)=N/[C@H](O)C(Cl)(Cl)Cl`, the activity, negative = inhibition is -7.61% [at 11.4 µM]. As to `CC(C)(C)NC[C@@H](O)COc1cccc2[nH]c(C#N)cc12`, the AC50 was 25.1 µM (active).

In the case of `CCCN1CCC[C@H](c2cccc(O)c2)C1`, the activity, negative = inhibition result is “inactive”. For `O=C(O)c1ccccc1-c1c2cc(Br)c(=O)cc-2oc2[c]([Hg])c(O)c(Br)cc12`, the activity, negative = inhibition entry is “inactive”. Take `CN[C@H](Cc1ccccc1)c1cccc(OC)c1O`: the activity, negative = inhibition is -2.26% [at 11.4 µM]. On to `c1cc(C2N3CCCN2CC3)ccn1` (stereo unspecified), for which the activity, negative = inhibition is -11.6% [at 11.4 µM].

With `CC[C@]1(C2=NCCN2)Cc2ccccc2O1`, the activity, negative = inhibition entry was “inactive”. In the case of `CCN1C[C@@]2(COC)[C@H]3[C@@H](OC)[C@H]4C1[C@@]3([C@H](OC)C[C@@H]2O)[C@H]1C[C@@]2(O)[C@@H](OC(=O)c3ccccc3)[C@@H]1[C@@]4(OC(C)=O)[C@H](O)[C@@H]2OC`, the activity, negative = inhibition result was “inactive”. For `CN1CC[C@@]23c4ccccc4N[C@H]1[C@]21CCN(C)[C@@H]3Nc2ccccc21`, the activity, negative = inhibition entry is “inactive”. On the same count and under the same terms, the entry for `C[C@H]1C(=O)O[C@@H]2CCN3CC=C(COC(=O)[C@@](C)(O)[C@@]1(C)O)[C@H]23` is “inactive”.

In the case of `CCOP(=O)(CN(CC)CCNP(=O)(OCC)OCC)OCC`, the activity, negative = inhibition is 10.5% [at 2.29 µM]. Regarding `CC[N+](CC)(CCCNC1=CC(=O)C(NCCC[N+](CC)(CC)Cc2ccccc2)=CC1=O)Cc1ccccc1`, the activity, negative = inhibition result was “inactive”. Regarding `c1ccc2c(c1)-c1ccccc1C2N1CC2CCC(CC2)C1`, the activity, negative = inhibition is -5.36% [at 11.4 µM]. As to `C[C@H](NC(C)(C)C)C(=O)c1cccc(Cl)c1`, the activity, negative = inhibition entry was “inactive”. Still for that read-out and setting: the value for `CCCN(CCC)[C@H]1CCc2c(F)ccc(O)c2C1` was “inactive”; that for `C=C[C@H]1CN2CC[C@@H]1C[C@H]2[C@@H](O)c1ccnc2ccccc12` was “inactive”.

In the case of `O=C(O)/C=C\c1ccc[c]([Sb](=[O])([OH])[OH])c1`, the activity, negative = inhibition was -2.48% [at 11.4 µM]. In the case of `O=C1C=C2C=C[C@H]3C[C@@]2(O1)[C@H]1CCCCN31`, the activity, negative = inhibition is -13.1% [at 25.6 µM].

In the case of `CCCN1CCC[C@H](c2cccc(C#N)c2)C1`, the activity, negative = inhibition entry is “inactive”.

Regarding `O=C(C1CC(=O)N(C2CCCC2)C1)N1CCC2(CC1)OCCO2` (stereo unspecified), the activity, negative = inhibition entry was “inactive”. Regarding `CC(=O)O[C@@H]1CN2CCC1CC2`, the activity, negative = inhibition entry was “inactive”. Turning to `Cn1c[n+](C)cc1C(O)c1ccccc1` (stereo unspecified), the activity, negative = inhibition is 1.92% [at 2.29 µM]. As for `O=C(NC1CCCCC1)NC1CC2CCC(C1)N2Cc1nnnn1Cc1ccc2c(c1)OCO2` (stereo unspecified), the AC50 is 3.16 µM (active). In the case of `C[C@@]12CC[C@H]3[C@@H](CC=C4C[C@H](OS(=O)(=O)O)CC[C@]43C)[C@H]1CCC2=O`, the activity, negative = inhibition result was “inactive”. Consider `CC(=O)OCC(=O)[C@@H]1CC[C@H]2[C@H]3CC[C@H]4C[C@@H](O)CC[C@]4(C)[C@@H]3C(=O)C[C@@]12C`, for which the activity, negative = inhibition result is “inactive”. Turning to `CCOC(=O)c1ncn2c1[C@H]1CCCN1C(=O)c1cc(OC)ccc1-2`, the activity, negative = inhibition entry was “inactive”. As to `CN1CC[C@]2(C)c3cc(O)ccc3N(C)[C@@H]12`, the activity, negative = inhibition entry was “inactive”. Turning to `CN(C)C(=O)Oc1cc(OC(=O)N(C)C)cc([C@@H](O)CNC(C)(C)C)c1`, the activity, negative = inhibition was 0.065% [at 25.6 µM].

Regarding `CC(C)(O)/C=C\C(=O)[C@](C)(O)[C@H]1[C@H](O)C[C@]2(C)[C@@H]3CC=C4[C@@H](C=C(O)C(=O)C4(C)C)[C@]3(C)C(=O)C[C@@]12C`, the AC50 is 0.398 µM (active). As to `CN1Cc2c(ccc3c2OCO3)[C@@H]2[C@@H](O)Cc3cc4c(cc3[C@@H]21)OCO4`, the AC50 was 5.01 µM (active). `CCCN1CCC[C@@H]2Cc3nc(N)ncc3C[C@H]21`: the activity, negative = inhibition result was “inactive”. For the compound `CC[C@]1(c2cccc(O)c2)CCCCN(C)C1`, the activity, negative = inhibition result is “inactive”. On to `CCOc1ccc(C2C(C#N)=C(N)Oc3c2c(=O)oc2ccccc32)cc1` (stereo unspecified), for which the activity, negative = inhibition is -8.38% [at 2.29 µM].

`c1ccc(CN2CCN(Cc3ccc4c(c3)OCCO4)CC2)cc1`: the activity, negative = inhibition was -16.2% [at 11.4 µM]. `CCCCN1C(=O)/C(=C/c2ccc(N(C)C)cc2)C(=O)N(Cc2ccco2)C1=O`: the activity, negative = inhibition was -12% [at 2.29 µM]. For `COC1=CC(=O)O[C@@H](/C=C\c2ccccc2)C1`, the activity, negative = inhibition was 4.42% [at 25.6 µM]. With `O=C1C2CCN(CC2)C1(CO)CO`, the activity, negative = inhibition result is “inactive”. On to `C[C@@H]1O[C@H](O[C@H]2C[C@@H](O)[C@@]3(CO)[C@H]4[C@@H](O)C[C@]5(C)[C@@H](C6=CC(=O)OC6)CC[C@]5(O)[C@H]4CC[C@]3(O)C2)[C@@H](O)[C@H](O)[C@@H]1O`, for which the activity, negative = inhibition was -4.78% [at 25.6 µM]. Same read-out and setting: the entry for `Cc1sc2ccccc2c1CC1=NCCN1` is “inactive”; for `C[N+]1([O-])[C@H]2CC[C@H]1CC(OC(=O)[C@@H](CO)c1ccccc1)C2` (stereo partly specified) it is -2.26% [at 11.4 µM]; for `Nc1nc(N)c(N=Nc2ccc([As](=O)(O)O)cc2)c(=O)[nH]1` it is 8.58% [at 11.4 µM].

As to `CN1CCN(c2ccc3ccccc3n2)CC1`, the activity, negative = inhibition entry was “inactive”. Regarding `O=C(Nc1ccccc1)N1CCCC2(CCN(C(=O)Oc3ccccc3)CC2)C1`, the AC50 was 15.8 µM (active).

With `C[C@]12CC[C@@H]3C(=CCc4cc(O)ccc43)[C@@H]1CCC2=O`, the AC50 was 10 µM (active). As for `NC(N)=NN=Cc1c(Cl)cccc1Cl`, the activity, negative = inhibition entry is “inactive”. Regarding `CC(C)(C)c1cc(C=C(C#N)C#N)cc(C(C)(C)C)c1O`, the AC50 was 3.16 µM (active). Regarding `N#C/C(=C\c1ccc(O)c(O)c1)C(=O)NCCCNC(=O)/C(C#N)=C/c1ccc(O)c(O)c1`, the AC50 is 2 µM (active). Consider `COc1cc2c(cc1OC)[C@@H]1C(=O)c3ccc4c(c3O[C@@H]1CO2)C=CC(C)(C)O4`, for which the AC50 was 15.8 µM (active). For `N=C(N)c1ccc(-c2ccc(-c3ccc(C(=N)N)cc3)o2)cc1`, the activity, negative = inhibition was 3.4% [at 11.4 µM]. For the compound `CC1=NN(c2ccc(S(=O)(=O)O)cc2C)C(=[OH+])[C@H]1N=Nc1cc(S(=O)(=O)O)ccc1C(=O)O.O.[Cr]`, the activity, negative = inhibition was 12.6% [at 11.4 µM]. For the compound `CSC([N-]/N=C/c1cccc(C)n1)=[S]=[Cu].CS[C@H]([S-])[N-]/N=C/c1cccc(C)n1`, the AC50 was 3.98 µM (active). Regarding `N#CCCCC[N+]12CN3CN(CN(C3)C1)C2`, the activity, negative = inhibition is -1.78% [at 11.4 µM]. With `C[C@H](N)[C@H](O)c1ccc(O)c(O)c1`, the activity, negative = inhibition result is “inactive”. As for `Cc1oc(-c2ccccc2F)nc1CS(=O)CC(=O)N1CCC2(CC1)OCCO2` (stereo unspecified), the AC50 was 25.1 µM (active). As to `CCCC[N+]1(C)[C@@H]2CC(OC(=O)[C@@H](CO)c3ccccc3)C[C@H]1[C@H]1O[C@H]12` (stereo partly specified), the activity, negative = inhibition entry is “inactive”. On to `CP(=O)(O)CCCN`, for which the activity, negative = inhibition result is “inactive”.
